The whole screen tested about 310,000 compounds, of which about 14,000 (4.5%) showed an effect of 50% or more. Effects have a minus sign here. The list comes from a sample in which strong results are over-represented; it also holds similar structures and randomly drawn compounds.
Each compound was assayed against human ether-à-go-go-related gene (hERG) potassium channel (human, UniProt Q12809) (assay: primary screen, population patch clamp on CHO cells stably expressing hERG; higher = less effect of the substance).
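Note: peak tail current of the secondary pulse compared with the same well before compound.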

human ether-à-go-go-related gene (hERG) potassium channel, sequence (Q12809 whole entry, looked up): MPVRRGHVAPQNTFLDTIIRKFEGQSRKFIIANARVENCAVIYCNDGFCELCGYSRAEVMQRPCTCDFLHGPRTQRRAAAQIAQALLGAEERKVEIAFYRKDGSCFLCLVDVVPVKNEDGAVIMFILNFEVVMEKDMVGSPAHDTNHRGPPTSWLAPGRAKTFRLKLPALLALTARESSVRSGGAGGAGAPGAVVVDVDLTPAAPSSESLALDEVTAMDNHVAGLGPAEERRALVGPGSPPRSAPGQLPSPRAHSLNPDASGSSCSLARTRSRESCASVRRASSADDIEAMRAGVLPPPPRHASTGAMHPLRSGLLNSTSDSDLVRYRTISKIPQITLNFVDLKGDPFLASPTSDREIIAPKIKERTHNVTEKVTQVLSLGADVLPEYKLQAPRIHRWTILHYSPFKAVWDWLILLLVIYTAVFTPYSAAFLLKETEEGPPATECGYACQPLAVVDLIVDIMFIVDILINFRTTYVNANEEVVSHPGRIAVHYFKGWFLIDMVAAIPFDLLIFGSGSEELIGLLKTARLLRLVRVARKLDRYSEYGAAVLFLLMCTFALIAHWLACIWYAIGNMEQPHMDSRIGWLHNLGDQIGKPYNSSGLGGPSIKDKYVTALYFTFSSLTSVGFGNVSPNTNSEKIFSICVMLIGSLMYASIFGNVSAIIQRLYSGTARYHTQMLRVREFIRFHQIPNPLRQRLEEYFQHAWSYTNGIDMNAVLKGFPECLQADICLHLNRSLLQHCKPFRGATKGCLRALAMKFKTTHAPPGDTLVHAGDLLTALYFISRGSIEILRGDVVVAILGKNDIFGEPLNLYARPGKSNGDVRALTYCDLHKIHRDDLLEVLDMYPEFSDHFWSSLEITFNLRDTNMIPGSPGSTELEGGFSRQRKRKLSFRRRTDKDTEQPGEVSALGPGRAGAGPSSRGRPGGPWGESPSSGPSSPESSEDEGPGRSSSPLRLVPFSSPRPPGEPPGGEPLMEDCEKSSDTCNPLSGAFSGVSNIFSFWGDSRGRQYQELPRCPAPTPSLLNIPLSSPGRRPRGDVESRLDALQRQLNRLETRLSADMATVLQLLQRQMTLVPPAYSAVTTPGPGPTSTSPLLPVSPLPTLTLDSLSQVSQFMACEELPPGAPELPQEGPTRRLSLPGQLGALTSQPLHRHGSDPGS

| SMILES | hERG current change (%, negative = inhibition) at 10uM [%] |
| --- | --- |
| COc1ccc(Cc2noc(CN(C)CC3(N4CCOCC4)CCCCC3)n2)cc1OC | -15.5 |
| CC1CCC2C(=O)N(c3ccc(NC4CCN(Cc5ccccc5)CC4)c([N+](=O)[O-])c3)C(=O)C2C1 (centres unmarked) | -41.2 |
| CCOC(=O)c1c(N/N=C/c2ccncc2)n[nH]c1C | -10.9 |
| O=C(Nc1ccc2c(c1)CCC2)c1cnc(Cl)c(Cl)c1 | 0.674 |
| CC(=O)Nc1ccc(/C(C)=N/NC(=O)CN(c2ccccc2Br)S(C)(=O)=O)cc1 | -4.13 |
| CCOC(=O)c1cc(CC)sc1NC(=O)CN1CCN(C(=O)C2CCCO2)CC1 (centres unmarked) | -65.9 |
| COc1cccc(OCCn2cccc2/C=C2/C(=N)N3OC(C)=CC3=NC2=O)c1 | -23.5 |
| CCN(CC)CCN(Cc1cc2cc3c(cc2[nH]c1=O)OCCO3)C(=O)NC1CCCCC1 | -28.7 |
| COc1ccc(-c2cc3ccccc3n2CC(O)CN2CCCCC2)cc1.O=C(O)C(=O)O (centres unmarked) | -79.6 |
| CCC(C)(C)NC(=O)C(c1ccc(OC)cc1)N(C(=O)CCC(=O)Nc1cc(C)on1)c1ccc(OC)c(OC)c1 (centres unmarked) | 3.38 |
| O=C(CC(SCCO)c1ccc([N+](=O)[O-])cc1)c1ccco1 (centres unmarked) | -35.7 |
| CCN(CC)S(=O)(=O)c1cccc(NC(=O)COc2ccc(Cl)cc2Br)c1 | 2.59 |
| C=Cc1ccc(C(=O)N2CCCC(CCC(=O)N3CCN(c4ccccn4)CC3)C2)cc1 (centres unmarked) | -4.57 |
| O=C(C[n+]1cc(Br)cc2ccccc21)c1ccc(Br)cc1.[Br-] | -83.3 |
| O=c1cc(Nc2ccc3c(c2)OCCO3)[nH]c(=O)n1-c1ccc(Cl)cc1 | -0.327 |
| Cc1ccc(CN2CCSc3ccc(C(=O)NCc4cccnc4)cc32)cc1 | -2.7 |
| CC(C)CCNC(=O)c1csc2c1CCCCC2 | 2.04 |
| CCN1CCN(c2ccc(S(=O)(=O)N3CCCCC3)cc2NC(=O)c2cccc(C(F)(F)F)c2)CC1 | -46.7 |
| O=C(c1ccc(OC2CCN(CCO)CC2)cc1)N1CCCC1 | 18.1 |
| CCCCCn1c(=NC(=O)c2ccco2)c(C(=O)OCC)cc2c(=O)n3ccccc3nc21 | -73.5 |
| COc1ccc(NC2c3ncccc3C(=O)N2Cc2cccs2)cc1 (centres unmarked) | -18.4 |
| O=C(CSc1nnc(-c2ccco2)o1)Nc1c(F)cccc1F | -1.95 |
| CCN1CCN(CCCNC(=O)c2csc3c2CCCCC3)CC1 | -7.21 |
| Cc1cccn2c(=O)c3cc(C#N)c(=NC(=O)c4ccccc4)n(Cc4ccco4)c3nc12 | -40.3 |

| SMILES | hERG current change (%, negative = inhibition) at 10uM [%] |
| --- | --- |
| COc1ccc([N+](=O)[O-])cc1NC(=O)Cn1ccc(C(F)(F)F)n1 | 13.3 |
| COc1ccccc1/C=N/NC(=O)c1cccc(OC(F)(F)C(F)F)c1 | -9.51 |
| Cc1nnsc1C(=O)N1CCCC(N2CCN(c3ccc(F)cc3)CC2)C1 (centres unmarked) | -12.3 |
| Cc1ccc(N2CC(C)Cn3c2nc2c3c(=O)[nH]c(=O)n2C)cc1C (centres unmarked) | -10.9 |
| Cc1nnc(N/N=C/c2ccc(-c3ccccc3F)o2)n1N.Cl | -40.3 |
| O=C(c1ccccc1Br)N1CCN(c2ccccn2)CC1 | 9.41 |
| Cc1cc(C)cc(NC(=O)CN2CCC(NC(=O)c3cccc(F)c3)CC2)c1 | -39 |
| O=C1NC(=O)/C(=C\c2ccc(OCc3cccc(C(=O)O)c3)c(Cl)c2)N1 | 20.1 |
| O=C(N/C(=C/c1ccc(F)cc1)C(=O)N1CCCC1)c1ccccc1 | 19.5 |
| COc1ccc(/C=C(\NC(=O)c2ccccc2)C(=O)N2CCN(C)CC2)cc1OC | 20 |
| CC1CCN(C(C)C(=O)Nc2ccc(S(=O)(=O)N3CCCC3)cc2)CC1 (centres unmarked) | -6.3 |
| COCCn1cnc2c1c(=O)n(CC(=O)OCC(=O)NCCCc1ccccc1)c(=O)n2Cc1ccccc1 | -57.9 |
| O=C(COC(=O)c1ccc(F)c(S(=O)(=O)N2CCOCC2)c1)c1ccc(Cl)cc1 | -31.1 |
| CC1(C)CC(NNCCC#N)=CC(=[N+]2CCCC2)C1.[I-] | 5.87 |
| O=C(NCc1cccnc1)Nc1ccc(F)cc1F | -4.58 |
| CN(CC(=O)Nc1ccccc1Cl)C(=O)COC(=O)c1ccc(S(=O)(=O)C(F)F)cc1 | -69.9 |
| C/C(CC(=O)Nc1ccccn1)=N\NC(=O)c1ccccc1O | 6.73 |
| C=CCNC(=O)CN1N=C(c2ccc(C)cc2)CCC1=O | -44.3 |
| O=C(CCc1nc(-c2ccccc2Cl)no1)NC1CCCCC1 | 10.6 |
| COc1ccc(OC)c(-n2c(-c3cc(-c4ccco4)[nH]n3)n[nH]c2=S)c1 | 1.18 |
| CN(C)CCNC(=O)c1ccc2c(=O)n(Cc3ccc(Cl)cc3)c(=S)[nH]c2c1 | -27.8 |
| CC(Cc1ccc(Cl)cc1)N1CCC(n2nccc2NC(=O)C2CCCC2)CC1 (centres unmarked) | -76.3 |
| Cc1ccc(C)c(N2CCN(CCCNC(=O)Cn3cccc3C(=O)c3ccccc3)CC2)c1 | -87.2 |

Reference: paper PMC4336329 (PLoS ONE, 2015)
